# Laboratory results taken from PubChem BioAssay (NCI).
# This is part of a sample that, as a whole, favours compounds with a hit. Of some 79,000 tested, about 15% had one in any assay. A number with no mark means an inactive call. Active and inactive are the calls of the source. Cut-off read from the data, not from the text of the source: active = growth inhibition above about 70%; inactive = the rest.
# Legend:
# [1] = NCI Yeast Anticancer Drug Screen. Data for the rad52 strain (AID 147);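 note: 0% = growth of vehicle-treated control cultures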; settings: S. cerevisiae rad52 mutant growth inhibition, hits give high values
# In short: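 Here a repair-compromised yeast strain receives each compound; its growth is then quantified and normalised to vehicle-only controls.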
# [2] = NCI Yeast Anticancer Drug Screen. Data for the wt1 strain (AID 149);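 note: 0% = growth of vehicle-treated wt1 cultures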; settings: S. cerevisiae wt1 strain (SPY 50644) growth inhibition, hits give high values
# In short: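 The wt1 strain was treated with compounds, and growth was compared with vehicle-treated cultures to give inhibition.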
# [3] = NCI Yeast Anticancer Drug Screen. Data for the rad50EPP+ strain (AID 151);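 note: 0% = growth of vehicle-treated control cultures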; settings: S. cerevisiae rad50 mutant strain, hits give high values
# In short: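 Read-out is yeast growth inhibition relative to vehicle; cells used were the rad50EPP+ strain.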
# [4] = NCI Yeast Anticancer Drug Screen. Data for the mgt1 strain (AID 153); settings: S. cerevisiae mgt1 mutant growth inhibition, hits give high values
# In short: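 Measured: inhibition of mgt1 yeast growth by compound, normalized to vehicle-treated cultures.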
# [5] = NCI Yeast Anticancer Drug Screen. Data for the rad50 strain (AID 155);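 note: 0% = growth of vehicle-only cultures of the same strain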; settings: S. cerevisiae rad50 strain growth inhibition, hits give high values
# In short: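 Cells are treated with compound, grown, and their growth is then scored against vehicle-only cultures of the same repair-deficient yeast strain.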
# [6] = NCI Yeast Anticancer Drug Screen. Data for the mec2-1 strain (AID 157); settings: S. cerevisiae mec2-1 strain, hits give high values
# In short: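 Using mec2-1 yeast: add compound, measure growth, express inhibition versus vehicle-treated cultures.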
# [7] = NCI Yeast Anticancer Drug Screen. Data for the sgs1 mgt1 strain (AID 161);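 note: 0% = growth of cultures given vehicle only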; settings: S. cerevisiae sgs1 mgt1 strain, hits give high values
# In short: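 Compounds are added to genetically altered yeast, and growth is compared with cultures given vehicle alone to give percent inhibition.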
# [8] = NCI Yeast Anticancer Drug Screen. Data for the CLN2oe strain (AID 163);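 note: 0% = growth of vehicle-only control cultures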; settings: S. cerevisiae CLN2oe strain, hits give high values
# In short: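 Whole-cell yeast growth assay. A strain engineered for altered cell-cycle control received compound, and inhibition relative to vehicle-treated cultures was recorded.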
# [9] = NCI Yeast Anticancer Drug Screen. Data for the cln2 rad14 strain (AID 165);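 note: 0% = growth equal to vehicle treated cultures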; settings: S. cerevisiae cln2 rad14 strain, hits give high values
# In short: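 Yeast strain cln2 rad14, bearing defects in cell cycle control and DNA repair, serves as the test system; values reflect growth inhibition compared with vehicle.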
# [10] = NCI Yeast Anticancer Drug Screen. Data for the bub3 strain (AID 167); settings: S. cerevisiae bub3 mutant strain, hits give high values
# In short: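 Part of a panel of yeast mutants defective in DNA damage repair or cell cycle regulation. Each strain is grown with compound, and inhibition is calculated relative to solvent-treated cultures.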
# [11] = NCI Yeast Anticancer Drug Screen. Data for the wt2 strain (AID 169);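 note: 0% = growth of vehicle-treated yeast cultures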; settings: S. cerevisiae wt2 strain growth inhibition, hits give high values
# In short: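 Treated yeast vs. vehicle-treated yeast: growth inhibition determined.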
# [12] = NCI Yeast Anticancer Drug Screen. Data for the mlh1 strain (AID 171);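 note: 0% = growth of vehicle-treated control cultures of the same strain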; settings: S. cerevisiae mlh1 strain growth inhibition, hits give high values
# In short: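 A yeast strain with a defined genetic lesion serves as the test organism. Cultures receive compound or vehicle, and growth is measured.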
# [13] = NCI Yeast Anticancer Drug Screen. Data for the sgs1 strain (AID 173);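 note: 0% = growth of vehicle-only control cultures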; settings: S. cerevisiae sgs1 mutant, hits give high values
# In short: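 A genetically defined yeast mutant is incubated with the test compound, and its growth is compared to that of the same strain given vehicle.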
# [14] = NCI Yeast Anticancer Drug Screen. Data for the mlh1 rad18 strain (AID 175); settings: S. cerevisiae mlh1 rad18 strain growth inhibition, hits give high values
# In short: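 Steps: expose repair-defective yeast to compound; measure growth; express inhibition against vehicle-treated controls.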
# [15] = NCI Yeast Anticancer Drug Screen. Data for the rad18 strain (AID 177); settings: S. cerevisiae rad18 mutant growth inhibition, hits give high values
# In short: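 Measured value is growth inhibition of a yeast strain bearing a DNA repair alteration, referenced to vehicle-treated cells.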
# [16] = NCI Yeast Anticancer Drug Screen. Data for the rad14 strain (AID 159);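 note: 0% = growth of vehicle-treated control cultures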; settings: S. cerevisiae rad14 strain growth inhibition, hits give high values
# In short: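 Readout: yeast growth inhibition, referenced to vehicle-only cultures. Strain bears a defined alteration in DNA damage repair.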
# [17] = at 5.0 µM (retest, dose inferred, filed as 0.5)
# [18] = at 50.0 µM (retest, dose inferred, filed as 5.0)
compound,measurement,setting,value
O=C1C(CCSc2ccccc2)C(=O)N(c2ccccc2)C1c1ccccc1 (stereo unspecified),growth inhibition,[1]; at 1.2 µM,23%
same,growth inhibition,[1]; at 3.7 µM,24%
same,growth inhibition,[1]; at 11.0 µM,49%
same,growth inhibition,[1]; at 33.0 µM,96% (active)
same,growth inhibition,[1]; at 100.0 µM,89% (active)
same,growth inhibition,[2]; at 1.2 µM,-32%
same,growth inhibition,[2]; at 3.7 µM,-14%
same,growth inhibition,[2]; at 11.0 µM,17%
same,growth inhibition,[2]; at 33.0 µM,96% (active)
same,growth inhibition,[2]; at 100.0 µM,88% (active)
same,growth inhibition,[3]; at 1.2 µM,-4%
same,growth inhibition,[3]; at 3.7 µM,-12%
same,growth inhibition,[3]; at 11.0 µM,-15%
same,growth inhibition,[3]; at 33.0 µM,0%
same,growth inhibition,[3]; at 100.0 µM,-11%
same,growth inhibition,[4]; at 1.2 µM,8%
same,growth inhibition,[4]; at 3.7 µM,-18%
same,growth inhibition,[4]; at 11.0 µM,8%
same,growth inhibition,[4]; at 33.0 µM,97% (active)
same,growth inhibition,[4]; at 100.0 µM,89% (active)
same,growth inhibition,[5]; at 1.2 µM,12%
same,growth inhibition,[5]; at 3.7 µM,17%
same,growth inhibition,[5]; [17],28%
same,growth inhibition,[5]; at 11.0 µM,35%
same,growth inhibition,[5]; at 33.0 µM,96% (active)
same,growth inhibition,[5]; [18],85% (active)
same,growth inhibition,[5]; at 50.0 µM,90.9% (active)
same,growth inhibition,[5]; at 100.0 µM,89% (active)
same,growth inhibition,[6]; at 1.2 µM,11%
same,growth inhibition,[6]; at 3.7 µM,13%
same,growth inhibition,[6]; [17],47%
same,growth inhibition,[6]; at 11.0 µM,29%
same,growth inhibition,[6]; at 33.0 µM,95% (active)
same,growth inhibition,[6]; [18],99% (active)
same,growth inhibition,[6]; at 50.0 µM,91.4% (active)
same,growth inhibition,[6]; at 100.0 µM,90% (active)
same,growth inhibition,[7]; [17],-3%
same,growth inhibition,[7]; [18],99% (active)
same,growth inhibition,[7]; at 50.0 µM,92.3% (active)
same,growth inhibition,[8]; at 1.2 µM,-8%
same,growth inhibition,[8]; at 3.7 µM,2%
same,growth inhibition,[8]; at 11.0 µM,48%
same,growth inhibition,[8]; at 33.0 µM,95% (active)
same,growth inhibition,[8]; at 100.0 µM,85% (active)
same,growth inhibition,[9]; [17],33%
same,growth inhibition,[9]; [18],97% (active)
same,growth inhibition,[9]; at 50.0 µM,91.2% (active)
same,growth inhibition,[10]; at 1.2 µM,7%
same,growth inhibition,[10]; at 3.7 µM,20%
same,growth inhibition,[10]; [17],25%
same,growth inhibition,[10]; at 11.0 µM,46%
same,growth inhibition,[10]; at 33.0 µM,96% (active)
same,growth inhibition,[10]; [18],98% (active)
same,growth inhibition,[10]; at 50.0 µM,90.7% (active)
same,growth inhibition,[10]; at 100.0 µM,88% (active)
same,growth inhibition,[11]; at 1.2 µM,-5%
same,growth inhibition,[11]; at 3.7 µM,-4%
same,growth inhibition,[11]; at 11.0 µM,22%
same,growth inhibition,[11]; at 33.0 µM,95% (active)
same,growth inhibition,[11]; at 100.0 µM,90% (active)
same,growth inhibition,[12]; at 1.2 µM,1%
same,growth inhibition,[12]; at 3.7 µM,-14%
same,growth inhibition,[12]; at 11.0 µM,28%
same,growth inhibition,[12]; at 33.0 µM,95% (active)
same,growth inhibition,[12]; at 100.0 µM,90% (active)
same,growth inhibition,[13]; at 1.2 µM,7%
same,growth inhibition,[13]; at 3.7 µM,15%
same,growth inhibition,[13]; at 11.0 µM,44%
same,growth inhibition,[13]; at 33.0 µM,96% (active)
same,growth inhibition,[13]; at 100.0 µM,87% (active)
same,growth inhibition,[14]; [17],44%
same,growth inhibition,[14]; [18],87% (active)
same,growth inhibition,[14]; at 50.0 µM,90.2% (active)
same,growth inhibition,[15]; at 1.2 µM,-15%
same,growth inhibition,[15]; at 3.7 µM,-3%
same,growth inhibition,[15]; at 11.0 µM,24%
same,growth inhibition,[15]; at 33.0 µM,95% (active)
same,growth inhibition,[15]; at 100.0 µM,89% (active)
Cc1cc(Cl)ccc1NC(=O)/C(Cl)=C(/Cl)C(=O)O,growth inhibition,[1]; at 1.2 µM,2%
same,growth inhibition,[1]; at 3.7 µM,6%
same,growth inhibition,[1]; at 11.0 µM,21%
same,growth inhibition,[1]; at 33.0 µM,70% (active)
same,growth inhibition,[1]; at 100.0 µM,99% (active)
same,growth inhibition,[2]; at 1.2 µM,0%
same,growth inhibition,[2]; at 3.7 µM,-1%
same,growth inhibition,[2]; at 11.0 µM,0%
same,growth inhibition,[2]; at 33.0 µM,11%
same,growth inhibition,[2]; at 100.0 µM,99% (active)
same,growth inhibition,[3]; at 1.2 µM,5%
same,growth inhibition,[3]; at 3.7 µM,11%
same,growth inhibition,[3]; at 11.0 µM,25%
same,growth inhibition,[3]; at 33.0 µM,78% (active)
same,growth inhibition,[3]; at 100.0 µM,99% (active)
same,growth inhibition,[4]; at 1.2 µM,0%
same,growth inhibition,[4]; at 3.7 µM,5%
same,growth inhibition,[4]; at 11.0 µM,8%
same,growth inhibition,[4]; at 33.0 µM,29%
same,growth inhibition,[4]; at 100.0 µM,100% (active)
same,growth inhibition,[5]; at 1.2 µM,1%
same,growth inhibition,[5]; at 3.7 µM,6%
same,growth inhibition,[5]; [17],-1%
same,growth inhibition,[5]; at 11.0 µM,16%
same,growth inhibition,[5]; at 33.0 µM,81% (active)
same,growth inhibition,[5]; [18],22%
same,growth inhibition,[5]; at 50.0 µM,99.5% (active)
same,growth inhibition,[5]; at 100.0 µM,99% (active)
same,growth inhibition,[6]; at 1.2 µM,3%
same,growth inhibition,[6]; at 3.7 µM,6%
same,growth inhibition,[6]; [17],3%
same,growth inhibition,[6]; at 11.0 µM,11%
same,growth inhibition,[6]; at 33.0 µM,51%
same,growth inhibition,[6]; [18],23%
same,growth inhibition,[6]; at 50.0 µM,97.7% (active)
same,growth inhibition,[6]; at 100.0 µM,100% (active)
same,growth inhibition,[16]; at 1.2 µM,2%
same,growth inhibition,[16]; at 3.7 µM,5%
same,growth inhibition,[16]; at 11.0 µM,13%
same,growth inhibition,[16]; at 33.0 µM,34%
same,growth inhibition,[16]; at 100.0 µM,100% (active)
same,growth inhibition,[7]; [17],0%
same,growth inhibition,[7]; [18],37%
same,growth inhibition,[7]; at 50.0 µM,99.7% (active)
same,growth inhibition,[9]; [17],-4%
same,growth inhibition,[9]; [18],11%
same,growth inhibition,[9]; at 50.0 µM,98.8% (active)
same,growth inhibition,[10]; at 1.2 µM,2%
same,growth inhibition,[10]; at 3.7 µM,4%
same,growth inhibition,[10]; [17],3%
same,growth inhibition,[10]; at 11.0 µM,12%
same,growth inhibition,[10]; at 33.0 µM,56%
same,growth inhibition,[10]; [18],37%
same,growth inhibition,[10]; at 50.0 µM,99.6% (active)
same,growth inhibition,[10]; at 100.0 µM,99% (active)
same,growth inhibition,[11]; at 1.2 µM,0%
same,growth inhibition,[11]; at 3.7 µM,1%
same,growth inhibition,[11]; at 11.0 µM,5%
same,growth inhibition,[11]; at 33.0 µM,18%
same,growth inhibition,[11]; at 100.0 µM,100% (active)
same,growth inhibition,[12]; at 1.2 µM,-1%
same,growth inhibition,[12]; at 3.7 µM,2%
same,growth inhibition,[12]; at 11.0 µM,5%
same,growth inhibition,[12]; at 33.0 µM,22%
same,growth inhibition,[12]; at 100.0 µM,100% (active)
same,growth inhibition,[13]; at 1.2 µM,2%
same,growth inhibition,[13]; at 3.7 µM,2%
same,growth inhibition,[13]; at 11.0 µM,11%
same,growth inhibition,[13]; at 33.0 µM,55%
same,growth inhibition,[13]; at 100.0 µM,99% (active)
same,growth inhibition,[14]; [17],0%
same,growth inhibition,[14]; [18],17%
same,growth inhibition,[14]; at 50.0 µM,99.3% (active)
same,growth inhibition,[15]; at 1.2 µM,-2%
same,growth inhibition,[15]; at 3.7 µM,0%
same,growth inhibition,[15]; at 11.0 µM,11%
same,growth inhibition,[15]; at 33.0 µM,30%
same,growth inhibition,[15]; at 100.0 µM,99% (active)
